From PubChem BioAssay (NCATS)
Inconclusive results are not listed. Where a call stands in place of a potency, no number is given. Calls of active or inactive are those of the source. Unless noted, the call rests on the fitted dose curve; in most records, active means well fitted curve in the direction sought with a large enough effect; inconclusive means small, poorly fitted or top-dose-only effect, or another doubt; inactive means no such curve, though single readings can be large; an effect the other way counts as inactive or inconclusive.

Experiments:
[1] = qHTS for differential inhibitors of proliferation of Plasmodium falciparum line D10 (AID 1877);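 further: parasites grown with compound for 72 h before DNA staining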; further: potency means the concentration at half of the fitted maximal effect
[2] = qHTS for differential inhibitors of proliferation of Plasmodium falciparum line Dd2 (AID 1882); settings: Potency: Plasmodium falciparum Dd2 proliferation inhibition; further: nearly all actives have a fitted effect of over 65% in size; further: potency means the concentration at half of the fitted maximal effect
How it was run: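 SYBR Green I DNA fluorescence read-out, ex 485/em 535 nm. Signals were normalized to 0.29 uM artemisinin and DMSO wells, then corrected using vehicle-only plates flanking each stack. Parasite growth ran 72 h in erythrocytes before lysis.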

[3] = qHTS for differential inhibitors of proliferation of Plasmodium falciparum line W2 (AID 1883); settings: Potency: Plasmodium falciparum W2 proliferation inhibition;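 further: parasites grown with compound for 72 h before lysis and staining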; further: potency means the concentration at half of the fitted maximal effect
[4] = qHTS for differential inhibitors of proliferation of Plasmodium falciparum line HB3 (AID 1886); settings: Potency: Plasmodium falciparum HB3 proliferation inhibition;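 further: parasites grown with compound for 72 h before SYBR Green readout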; further: potency means the concentration at half of the fitted maximal effect
[5] = biological target: Ferritin light chain (Equus caballus) (UniProt P02791); assay: qHTS Validation Assay for Identification of Novel General Anesthetics (AID 2323); further: series mostly up to about 77 µM
Sequence of Ferritin light chain (Equus caballus) (P02791 2-175 limits assumed): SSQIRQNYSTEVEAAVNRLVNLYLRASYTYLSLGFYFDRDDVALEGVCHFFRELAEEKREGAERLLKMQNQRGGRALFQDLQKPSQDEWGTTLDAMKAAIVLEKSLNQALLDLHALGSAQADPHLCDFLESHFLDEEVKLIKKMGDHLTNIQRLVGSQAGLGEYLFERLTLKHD
How it was run: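 Fluorescence at 535 nm (excitation 380 nm) reported loss of 1-AMA binding to horse-spleen apoferritin (10 uM) in PBS with 50% saturated 1-aminoanthracene, after 10 min room-temperature incubation with compound; values from Hill fits of normalized response.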

[6] = biological target: ATP-dependent DNA helicase Q1 (Homo sapiens) (UniProt P46063); assay: qHTS Validation Assay for Inhibitors of RecQ-Like Dna Helicase 1 (RECQ1) (AID 2353); further: potency means the concentration at half of the fitted maximal effect
Sequence of ATP-dependent DNA helicase Q1 (Homo sapiens) (P46063 whole entry, looked up): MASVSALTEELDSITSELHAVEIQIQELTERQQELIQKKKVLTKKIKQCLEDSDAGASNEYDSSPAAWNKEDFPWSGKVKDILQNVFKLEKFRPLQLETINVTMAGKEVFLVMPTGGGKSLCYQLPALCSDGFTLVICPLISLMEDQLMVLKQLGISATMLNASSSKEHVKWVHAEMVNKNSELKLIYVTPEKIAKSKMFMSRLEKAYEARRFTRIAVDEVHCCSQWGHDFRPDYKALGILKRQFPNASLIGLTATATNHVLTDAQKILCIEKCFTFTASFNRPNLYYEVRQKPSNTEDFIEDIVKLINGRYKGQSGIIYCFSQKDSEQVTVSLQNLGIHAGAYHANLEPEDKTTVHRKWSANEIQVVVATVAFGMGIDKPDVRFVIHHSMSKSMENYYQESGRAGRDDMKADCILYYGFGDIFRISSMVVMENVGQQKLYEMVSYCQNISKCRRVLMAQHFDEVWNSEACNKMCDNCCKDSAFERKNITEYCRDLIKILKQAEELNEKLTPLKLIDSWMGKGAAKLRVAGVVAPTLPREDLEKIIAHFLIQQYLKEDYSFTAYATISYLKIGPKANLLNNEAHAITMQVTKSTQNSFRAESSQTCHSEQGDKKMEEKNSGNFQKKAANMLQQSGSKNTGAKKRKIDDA
How it was run: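 50 nM RECQ1T1 preincubated 15 min with compound in Tris pH 8.0 buffer with MgCl2, DTT, Tween-20 and 2.5 ug/ml poly(dI-dC); started with 200 nM TAMRA/BHQ-2 forked duplex and 2 mM ATP. Unwinding read as fluorescence (525/598 nm), two reads 2 h apart.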

[7] = biological target: RecQ-like DNA helicase BLM (Homo sapiens) (UniProt P54132); assay: qHTS Validation Assay for Inhibitors of Bloom's syndrome helicase (BLM) (AID 2364); further: potency means the concentration at half of the fitted maximal effect
Sequence of RecQ-like DNA helicase BLM (Homo sapiens) (P54132 whole entry, looked up): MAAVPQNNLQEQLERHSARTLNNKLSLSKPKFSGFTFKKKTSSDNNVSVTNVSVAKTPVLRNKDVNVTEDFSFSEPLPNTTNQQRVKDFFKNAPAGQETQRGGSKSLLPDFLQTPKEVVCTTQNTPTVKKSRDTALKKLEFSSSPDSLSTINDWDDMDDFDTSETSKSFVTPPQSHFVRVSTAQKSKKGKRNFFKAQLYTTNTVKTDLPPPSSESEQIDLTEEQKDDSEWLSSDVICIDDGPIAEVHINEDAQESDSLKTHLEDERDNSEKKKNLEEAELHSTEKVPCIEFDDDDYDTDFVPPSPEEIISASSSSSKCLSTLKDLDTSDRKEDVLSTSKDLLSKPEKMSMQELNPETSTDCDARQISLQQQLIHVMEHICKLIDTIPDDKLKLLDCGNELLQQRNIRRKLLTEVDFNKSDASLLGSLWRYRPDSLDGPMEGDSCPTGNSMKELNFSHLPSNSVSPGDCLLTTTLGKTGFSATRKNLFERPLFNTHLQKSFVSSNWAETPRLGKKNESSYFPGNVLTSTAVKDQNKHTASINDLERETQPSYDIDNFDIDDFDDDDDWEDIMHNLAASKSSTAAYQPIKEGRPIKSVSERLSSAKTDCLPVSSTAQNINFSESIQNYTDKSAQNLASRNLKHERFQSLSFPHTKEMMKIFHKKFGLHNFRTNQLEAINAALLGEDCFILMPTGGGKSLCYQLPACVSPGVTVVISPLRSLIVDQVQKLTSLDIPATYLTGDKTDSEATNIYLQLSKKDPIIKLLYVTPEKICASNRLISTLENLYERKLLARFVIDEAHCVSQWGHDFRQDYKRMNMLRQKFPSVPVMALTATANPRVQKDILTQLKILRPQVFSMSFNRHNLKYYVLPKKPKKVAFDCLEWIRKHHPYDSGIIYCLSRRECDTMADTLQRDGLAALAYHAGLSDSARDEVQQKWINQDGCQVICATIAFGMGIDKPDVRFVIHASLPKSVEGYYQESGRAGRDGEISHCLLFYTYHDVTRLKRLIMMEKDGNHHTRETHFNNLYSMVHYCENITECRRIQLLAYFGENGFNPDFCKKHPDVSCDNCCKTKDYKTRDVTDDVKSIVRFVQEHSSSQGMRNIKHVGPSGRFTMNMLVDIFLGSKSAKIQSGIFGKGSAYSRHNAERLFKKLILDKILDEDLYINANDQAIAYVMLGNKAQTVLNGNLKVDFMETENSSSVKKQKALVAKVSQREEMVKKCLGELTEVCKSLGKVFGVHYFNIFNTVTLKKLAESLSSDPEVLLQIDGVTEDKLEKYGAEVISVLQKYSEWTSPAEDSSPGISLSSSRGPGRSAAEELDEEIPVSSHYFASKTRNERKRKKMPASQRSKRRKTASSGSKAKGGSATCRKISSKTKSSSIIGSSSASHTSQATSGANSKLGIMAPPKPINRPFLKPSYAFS
How it was run: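 50 nM BLM preincubated 15 min at room temperature with compound in pH 8.0 Tris buffer containing 2.5 ug/ml poly(dI-dC); started with 200 nM TAMRA/BHQ-2 forked duplex and 2 mM ATP (final). Unwinding read as TAMRA fluorescence increase, two reads 2 h apart.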

[8] = qHTS Assay for Modulators of Human Peripheral Myelin Protein 22 (PMP22) Expression/Activity (AID 1967; active means well fitted curve in the direction sought with a large enough effect in the signal ratio; the % refers to the signal ratio)
How it was run: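 Luminescence ratio of Pmp22 promoter-driven green luciferase to EF-alpha-driven red luciferase, in engineered mouse MSC80 Schwann cells, served as read-out. Compounds were incubated 24h; untreated cells defined 0% Activity; curves were classified by r2, magnitude and activity.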

In the case of `CC1OC1P(=O)(O)O` (centres undefined), the Potency [1] is reported as “inactive”, the Potency [2] is reported as “inactive” and the Potency [3] is reported as “inactive”. The Potency [4] was “inactive”, the outcome [5] was “inactive” and the Potency [6] was “inactive”.
For `Cc1c2ccncc2c(C)c2c1[nH]c1ccccc12`, the Potency [1] was 2 µM (active), the Potency [2] was 1.12 µM (active) and the Potency [3] was 0.708 µM (active). The Potency [4] was 1.41 µM (active), the outcome [5] was “inactive” and the Potency [7] was “inactive”.
With `CCn1cnc2c(Nc3cccc(Cl)c3)nc(N[C@@H]3CCCC[C@@H]3N)nc21` the Potency [1] was 7.94 µM (active), the Potency [2] was 11.2 µM (active) and the Potency [3] was 2.82 µM (active). The Potency [4] was 8.91 µM (active), the outcome [5] was “inactive” and the Potency [7] was “inactive”.
For `CCCn1c(C)c(C(=O)c2ccc3ccccc3c2)c2ccccc21`, the Potency [1] was 14.1 µM (active), the Potency [2] was “inactive” and the Potency [3] was 10 µM (active). For the same compound, the Potency [4] was 12.6 µM (active), the outcome [5] was “inactive” and the Potency [6] was “inactive”.
With `NCCCP(=O)(O)O` the Potency [1] was “inactive”, the Potency [2] was “inactive” and the Potency [3] was “inactive”. The Potency [4] was “inactive”, the outcome [5] was “inactive” and the Potency [6] was “inactive”.
For `CN(N=O)c1cc(O)ccc1O`, the Potency [1] was “inactive”, the Potency [2] was “inactive” and the Potency [3] was “inactive”. The Potency [4] was “inactive”, the outcome [5] was “inactive” and the Potency [6] was 7.94 µM (active). The Potency [7] was 28.2 µM (active).
With `NC(=O)CI` the Potency [1] was “inactive”, the Potency [2] was “inactive” and the Potency [3] was “inactive”. For the same compound, the Potency [4] was “inactive” and the Potency [6] was “inactive”.
With `NC(Cc1cc(O)c(O)cc1O)C(=O)O` (centres undefined) the Potency [1] was “inactive”, the Potency [2] was “inactive” and the Potency [3] was “inactive”. For the same compound, the Potency [4] was “inactive”, the Potency [6] was 1.41 µM (active) and the Potency [7] was 3.16 µM (active).
In the case of `C=CCN1CC[C@]23c4c5ccc(O)c4O[C@@H]2/C(=N/N=C2\CC[C@@]4(O)C6Cc7ccc(O)c8c7[C@@]4(CCN6CC=C)[C@@H]2O8)CC[C@@]3(O)C1C5`, the Potency [1] is reported as 2.82 µM (active), the Potency [2] is reported as 8.91 µM (active) and the Potency [3] is reported as 2.51 µM (active). For the same compound, the Potency [4] was 2.82 µM (active) and the Potency [7] was “inactive”.
With `C[N+](C)(C)CC#CCOC(=O)Nc1cccc(Cl)c1` the Potency [1] was 11.2 µM (active), the Potency [2] was “inactive” and the Potency [3] was 12.6 µM (active). For the same compound, the outcome [8] was “inactive”, the outcome [5] was “inactive” and the Potency [6] was “inactive”.
